Results published in article PMC5540273 (PLoS ONE, 2017).

Experiments:
Conditions in all cases: concentration: 1 μM,replicates: in singlicate; n = 1
ERK1 = test system: T1, ERK1
T1 construct: gene MAPK3

ERK2 = test system: T2, ERK2
T2 construct: gene MAPK1

ERK3 = test system: T3, ERK3
T3 construct: gene MAPK6

ERK4 = test system: T4, ERK4
T4 construct: gene MAPK4

ERK5 = test system: T5, ERK5
T5 construct: gene MAPK7

ERK8 = test system: T6, ERK8
T6 construct: gene MAPK15

ERN1 = test system: ERN1
FAK = test system: T7, FAK
T7 construct: gene PTK2

FER = test system: FER
FES = test system: FES
FGFR1 = test system: FGFR1
FGFR2 = test system: FGFR2
FGFR3 = test system: FGFR3
FGFR4 = test system: FGFR4
FGR = test system: FGR
FLT1 = test system: FLT1
FLT3-autoinhibited = test system: FLT3-autoinhibited
FLT3 = test system: FLT3
FLT4 = test system: FLT4
FRK = test system: FRK
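Further: KINOMEscan kinase panel screen.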

SMILES	%Inh (ERK1)	%Inh (ERK2)	%Inh (ERK3)	%Inh (ERK4)	%Inh (ERK5)	%Inh (ERK8)	%Inh (ERN1)	%Inh (FAK)	%Inh (FER)	%Inh (FES)	%Inh (FGFR1)	%Inh (FGFR2)	%Inh (FGFR3)	%Inh (FGFR4)	%Inh (FGR)	%Inh (FLT1)	%Inh (FLT3-autoinhibited)	%Inh (FLT3)	%Inh (FLT4)	%Inh (FRK)
COC(=O)Nc1nc2cc(Oc3ccc(NC(=O)Nc4cc(C(F)(F)F)ccc4Cl)cc3)ccc2[nH]1.Cl [GW697465]	0%	0%	6%	0%	0%	90.9%	0%	0%	24%	0%	4%	34%	95.8%	1%	13%	98.8%	0%	99.1%	99.4%	91.8%
CN1CCN(CCNc2nc3cc(Oc4ccc(NC(=O)Nc5cc(C(F)(F)F)ccc5F)cc4)ccc3[nH]2)CC1.Cl.Cl [GW768504]	0%	0%	0%	0%	0%	69%	0%	11%	20%	9%	6%	0%	0%	0%	0%	90.7%	0%	98.1%	49%	69%
Cc1ccc(Nc2ccnc(Nc3ccc4c(c3)CS(=O)(=O)C4)n2)cc1O.Cl [GW579362]	0%	0%	51%	48%	0%	18%	42%	65%	52%	2%	84%	79%	73%	41%	97%	99.6%	92.7%	99%	100%	99.1%
NC(=O)Nc1sc(-c2ccc(F)cc2)cc1C(N)=O [GW789449]	0%	16%	0%	0%	10%	10%	27%	5%	0%	11%	36%	7%	10%	0%	45%	28%	5%	50%	31%	0%
O=C1NCCc2[nH]c(-c3ccncc3)cc21	13%	28%	0%	0%	0%	93.1%	8%	0%	4%	30%	0%	4%	10%	0%	20%	6%	12%	0%	0%	0%
CC(C)S(=O)(=O)N1CCN(Cc2ccc3c(c2)nc(NC(=O)c2ccsc2)n3C[C@H](O)c2ccccc2)CC1 [GW635815]	0%	0%	1%	0%	0%	0%	4%	29%	39%	15%	12%	16%	0%	8%	74%	71%	90.4%	98%	0%	3%
COc1cc(Nc2nccc(N3CCC(NC(=O)c4cccc(C#N)c4)C3)n2)cc(OC)c1OC (stereo not shown) [GSK1379751]	0%	0%	3%	0%	0%	0%	0%	0%	0%	0%	0%	0%	5%	7%	37%	0%	0%	44%	11%	0%
c1ccc(Oc2ccc(Nc3ccnc4ccc(-c5ccccn5)cc34)cc2)cc1 [GW407034]	0%	83%	4%	0%	0%	31%	0%	0%	18%	0%	0%	34%	25%	4%	69%	14%	0%	0%	3%	38%
CC(C(=O)NC1CCN(c2ccnc(Nc3ccc(F)cc3)n2)C1)c1ccc(Cl)cc1 (stereo not shown) [GSK1379713]	0%	0%	0%	0%	0%	0%	0%	0%	46%	1%	0%	11%	9%	0%	0%	33%	0%	8%	0%	0%
Cc1n[nH]c2cc(Nc3ccnc(Nc4cccc(CN5CCOCC5)c4)n3)ccc12 [GW682569]	0%	0%	0%	22%	7%	0%	24%	0%	8%	0%	15%	0%	32%	0%	49%	70%	18%	68%	65%	0%
Cl.Nc1n[nH]c2cc(-c3ccccn3)ccc12 [GSK2189892]	0%	0%	0%	31%	0%	0%	0%	0%	13%	0%	0%	15%	0%	0%	10%	19%	0%	0%	0%	1%
